Hit rate of the full screen: of about 69,000 compounds, about 8,600 (12%) showed an effect of 50% or more. The entries come from a sample that favours strong results as a whole.
test system: Plasmodium berghei; test: Screen against P. berghei liver stage (PbLuc), transformed with Luciferase, at 10uM; format: functional, HepG2; conditions: tested at 10 uM

SMILES | INHIBITION [%]
CC(C)(C)c1nc(CN2CCCC2Cn2cncn2)no1 (stereo not drawn) | -38
COc1ccc(CCC(=O)N(C(C)C)C2CCOCC2)cc1 | -42.1
CC(=O)N1CCO[C@@H]2CN(S(=O)(=O)C3CC3)CC[C@@H]2C1 | 37.6
CN1C(=O)CC2(CCN(S(=O)(=O)N(C)C)CC2)c2ccccc21 | 27.5
Cc1nnc([C@]23COC[C@H]2CN(Cc2nccs2)C3)o1 | 9.79
CC(=O)Nn1c(C)cc(CN2CCC(c3ccncc3)CC2)c1C | 28
CCOc1cccc(C(=O)N2CCCn3nc(CCC(=O)O)cc3C2)c1 | -19
CCn1nc(C)c(-c2cncn2Cc2ccccc2CN(C)C)c1C | 34.1
Cn1cc(CN2CCCN(C(=O)c3cc[nH]n3)CC2)cn1 | 23.2
COc1ccc(CN2CCC3(CC2)NC(=O)CC3c2cnn(C)c2)cc1 (stereo not drawn) | 12.6
CCn1cncc1-c1nc2c([nH]1)CC(C)(C)CNC2=O | -23.2
CN1CC2(CCN(Cc3cc(Cl)ccc3OCC(=O)O)CC2)OC1=O | 33.3
O=C(CCCC(=O)NCc1cccc(Br)c1)NCCN1CCCC1 | 17.5
CC(C)n1nc2c(cc1=O)CN(CCCN1CCCC1=O)CC2 | 11.9
COc1cccc(NC(=O)CC2Cn3ncnc3NC2=O)c1 (stereo not drawn) | 25.9
CC(C)CNC(=O)C1(Cc2ccccc2-c2ccccc2)CCNC1 (stereo not drawn) | 47.2
COCC(=O)N1CCn2c(Cn3cncn3)cnc2C1C (stereo not drawn) | 36.2
Cc1cnn(CC2CCCCN2C(=O)CCCc2nc(C)no2)c1 (stereo not drawn) | 11.3
CNc1ncccc1C(=O)N1CCCC2(C1)C(=O)N(C)c1ccccc12 (stereo not drawn) | -4.35
CN(C)C(=O)CC1CC2(CCNCC2)c2cc(F)ccc21 (stereo not drawn) | 59.1
CN(Cc1ccco1)[C@@H]1CN(Cc2ccoc2)C[C@@H]2CCCO[C@@H]21 | 41.3
O=C(NCC1(O)CCC1)c1c(O)cc(F)cc1F | 59.5
COCC(NC(=O)c1cccnc1)c1cccc(C(F)(F)F)c1 (stereo not drawn) | 7.44
COCC1CC2(CCN(c3cccc(C)n3)CC2)CN1C(C)C (stereo not drawn) | 29.4
Cc1nc(-c2cccnc2)ncc1C(=O)N1CCCCC(N)C1 (stereo not drawn) | 55.6
CN(Cc1nnc2n1CCC2)C(=O)CCc1ccc2c(c1)OCO2 | -21.8
COCc1ccc(C(=O)N2CC[C@H](O)[C@@H](n3ccnc3)CC2)cc1 | -6.3

SMILES | INHIBITION [%]
COCCNC(=O)[C@H]1C[C@@H]2CCN(Cc3nccs3)C[C@H]2O1 | 56.7
CC(=O)NCC(=O)N1Cc2c(-c3cccc(C)c3)nc(N)nc2C1C (stereo not drawn) | 34
CCOC(=O)c1cc2n(n1)CCCO2 | 57.6
c1coc(-c2noc(CN3CCCC3Cn3cncn3)n2)c1 (stereo not drawn) | 31.8
Cc1cccc(NC(=O)N2CCC3(CC(=O)N(c4ccsc4)C3)C2)c1 (stereo not drawn) | 12.4
CC1CCN(c2ccc(C(=O)N3CCCC3c3ccc[nH]3)cn2)CC1 (stereo not drawn) | 27
CCC(CNC(=O)c1ccc(=O)[nH]n1)N1CCc2ccccc2C1 (stereo not drawn) | 28.5
Cc1nn2c(NC(=O)CSc3nccn3C)csc2nc1=O | 50.8
O=C1COC2(COCCN(c3ccccn3)C2)CN1c1cccc(F)c1 (stereo not drawn) | 31.2
O=C1OCCN1c1cccc(CNS(=O)(=O)Cc2ccc(F)cc2)c1 | 18.9
Cc1cc(N(C)CC2COc3ccccc3O2)nc(N)n1 (stereo not drawn) | 80.1
CC(=O)NCc1ccc(C(=O)Nc2ccc3c(c2)C(=O)NC3)cc1 | -20
Cc1nn(C)c(C)c1C1CCCN1C(=O)CCCNc1ncccn1 (stereo not drawn) | -16
CCCC1CN(CC(C)C)C(=O)c2cccnc2O1 (stereo not drawn) | 6.34
COc1ccc(C(=O)NC2CC2)c(OC)c1 | 23.6
CN(CCc1ccccc1)c1cnn(CC(=O)N2CCOCC2)c(=O)c1 | 20.2
Cc1cccnc1CN1CCN(c2noc(-c3ccccc3)n2)CC1 | -13.2
CC(=O)Nc1nc(C(=O)Nc2ccc(N3CCCCC3)nc2)cs1 | 78.1
O=C(CC1CC1)N1CC[C@H]2[C@@H]1CCC(=O)N2c1cccnc1 | 58.6
CCc1ccc(CCNc2ncnc3c2CCN(C(=O)C2CC2)C3)cc1 | 71.1
Cc1cc(C(=O)N(C)C)nc(C2(C)CCCN2c2ccnc(C)n2)n1 (stereo not drawn) | -41.025
CS(=O)(=O)NCc1nnc2n1CCN(Cc1ccc(F)cc1)C2 | 15.9
COCC1c2c(cnn2C)CCN1C(=O)c1cccn1C (stereo not drawn) | 46.6
Cc1nc2n(n1)CC(NCc1ccnc(-c3ccccc3)n1)CC2 (stereo not drawn) | -15
CC(C)c1ncncc1C(=O)N1CCN(Cc2ccccn2)CC1 | 5.9
CC(C)C(=O)NCCNC(=O)C12CCC(=O)N1c1cc(Cl)ccc1S2 (stereo not drawn) | 57.6
